Assay results taken from the supplement of paper PMC10849652.
Targets with a hit are over-represented here; the source holds about 7,900 in all. About 0.6% of all pairs of compound and target were hits.

Compound: CC(C)C1=C2N=C(C=C(N2N=C1)NCC3=CC=CC=C3)NCCCCCCN
Test: log2 fold change, soluble protein after heating vs DMSO (PISA); higher = thermal stabilisation; K562 cells, 10 uM, 30 min; active = over 0.2 and 3.5 SD of the protein, either way, in both replicates (recomputed)
Summary of the method: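 Thermal stability values are relative to control samples and come from duplicates. They are expressed as log2 fold changes. For measurement, K562 cells (2×10^6 cells/mL) received 10 μM compound for 30 min, and aliquots were heated for 3 min over 48°C-58°C, pooled, and extracted at 4°C in PBS with 0.5% NP-40. Soluble protein, the supernatant after 21,000xg for 90 min, was quantified by TMTpro 16plex LC-MS/MS with equalised channel sums.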

Chain of UniProt Q02750 (Q02750 whole entry, looked up): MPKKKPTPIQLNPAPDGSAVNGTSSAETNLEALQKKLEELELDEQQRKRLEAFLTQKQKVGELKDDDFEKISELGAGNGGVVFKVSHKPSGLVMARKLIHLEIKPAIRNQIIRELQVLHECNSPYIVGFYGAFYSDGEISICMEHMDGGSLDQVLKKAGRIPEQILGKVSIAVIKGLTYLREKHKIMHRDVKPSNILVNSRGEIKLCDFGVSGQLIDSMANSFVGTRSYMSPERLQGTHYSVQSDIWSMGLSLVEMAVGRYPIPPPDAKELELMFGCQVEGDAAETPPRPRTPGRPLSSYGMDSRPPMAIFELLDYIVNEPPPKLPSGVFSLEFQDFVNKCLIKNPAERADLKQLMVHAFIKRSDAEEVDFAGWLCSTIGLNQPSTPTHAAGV
Chain of UniProt Q92604 (Q92604 whole entry, looked up): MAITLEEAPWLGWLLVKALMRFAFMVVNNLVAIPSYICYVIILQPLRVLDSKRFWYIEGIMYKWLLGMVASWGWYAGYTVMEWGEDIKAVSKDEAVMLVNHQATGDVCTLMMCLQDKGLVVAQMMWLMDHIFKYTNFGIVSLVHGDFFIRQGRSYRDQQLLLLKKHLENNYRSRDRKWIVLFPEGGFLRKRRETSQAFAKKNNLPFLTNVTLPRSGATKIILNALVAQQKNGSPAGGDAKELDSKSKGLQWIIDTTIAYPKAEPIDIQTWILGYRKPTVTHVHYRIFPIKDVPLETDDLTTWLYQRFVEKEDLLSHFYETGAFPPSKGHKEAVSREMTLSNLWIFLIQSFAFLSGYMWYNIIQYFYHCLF
Chain of UniProt Q92615 (Q92615 whole entry, looked up): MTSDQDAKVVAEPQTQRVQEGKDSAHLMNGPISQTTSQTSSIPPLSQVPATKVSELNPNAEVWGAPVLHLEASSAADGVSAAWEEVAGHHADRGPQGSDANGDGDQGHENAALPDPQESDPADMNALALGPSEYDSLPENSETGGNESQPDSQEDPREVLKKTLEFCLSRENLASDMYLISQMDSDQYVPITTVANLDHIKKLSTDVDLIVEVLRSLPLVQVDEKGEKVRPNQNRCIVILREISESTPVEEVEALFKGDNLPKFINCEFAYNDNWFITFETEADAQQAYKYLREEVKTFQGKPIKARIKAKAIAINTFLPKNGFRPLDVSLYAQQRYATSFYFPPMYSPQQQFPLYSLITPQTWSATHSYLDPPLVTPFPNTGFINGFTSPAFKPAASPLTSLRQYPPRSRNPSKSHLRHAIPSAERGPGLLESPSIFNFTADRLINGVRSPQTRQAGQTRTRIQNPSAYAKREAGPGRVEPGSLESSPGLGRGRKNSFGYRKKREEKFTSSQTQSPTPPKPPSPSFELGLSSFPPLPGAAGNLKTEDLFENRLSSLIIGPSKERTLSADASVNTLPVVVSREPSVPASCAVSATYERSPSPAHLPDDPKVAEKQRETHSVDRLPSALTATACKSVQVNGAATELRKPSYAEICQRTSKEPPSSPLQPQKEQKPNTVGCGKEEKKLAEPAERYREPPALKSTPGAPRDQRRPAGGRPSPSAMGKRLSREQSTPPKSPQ
Chain of UniProt Q9Y6R4 (Q9Y6R4 whole entry, looked up): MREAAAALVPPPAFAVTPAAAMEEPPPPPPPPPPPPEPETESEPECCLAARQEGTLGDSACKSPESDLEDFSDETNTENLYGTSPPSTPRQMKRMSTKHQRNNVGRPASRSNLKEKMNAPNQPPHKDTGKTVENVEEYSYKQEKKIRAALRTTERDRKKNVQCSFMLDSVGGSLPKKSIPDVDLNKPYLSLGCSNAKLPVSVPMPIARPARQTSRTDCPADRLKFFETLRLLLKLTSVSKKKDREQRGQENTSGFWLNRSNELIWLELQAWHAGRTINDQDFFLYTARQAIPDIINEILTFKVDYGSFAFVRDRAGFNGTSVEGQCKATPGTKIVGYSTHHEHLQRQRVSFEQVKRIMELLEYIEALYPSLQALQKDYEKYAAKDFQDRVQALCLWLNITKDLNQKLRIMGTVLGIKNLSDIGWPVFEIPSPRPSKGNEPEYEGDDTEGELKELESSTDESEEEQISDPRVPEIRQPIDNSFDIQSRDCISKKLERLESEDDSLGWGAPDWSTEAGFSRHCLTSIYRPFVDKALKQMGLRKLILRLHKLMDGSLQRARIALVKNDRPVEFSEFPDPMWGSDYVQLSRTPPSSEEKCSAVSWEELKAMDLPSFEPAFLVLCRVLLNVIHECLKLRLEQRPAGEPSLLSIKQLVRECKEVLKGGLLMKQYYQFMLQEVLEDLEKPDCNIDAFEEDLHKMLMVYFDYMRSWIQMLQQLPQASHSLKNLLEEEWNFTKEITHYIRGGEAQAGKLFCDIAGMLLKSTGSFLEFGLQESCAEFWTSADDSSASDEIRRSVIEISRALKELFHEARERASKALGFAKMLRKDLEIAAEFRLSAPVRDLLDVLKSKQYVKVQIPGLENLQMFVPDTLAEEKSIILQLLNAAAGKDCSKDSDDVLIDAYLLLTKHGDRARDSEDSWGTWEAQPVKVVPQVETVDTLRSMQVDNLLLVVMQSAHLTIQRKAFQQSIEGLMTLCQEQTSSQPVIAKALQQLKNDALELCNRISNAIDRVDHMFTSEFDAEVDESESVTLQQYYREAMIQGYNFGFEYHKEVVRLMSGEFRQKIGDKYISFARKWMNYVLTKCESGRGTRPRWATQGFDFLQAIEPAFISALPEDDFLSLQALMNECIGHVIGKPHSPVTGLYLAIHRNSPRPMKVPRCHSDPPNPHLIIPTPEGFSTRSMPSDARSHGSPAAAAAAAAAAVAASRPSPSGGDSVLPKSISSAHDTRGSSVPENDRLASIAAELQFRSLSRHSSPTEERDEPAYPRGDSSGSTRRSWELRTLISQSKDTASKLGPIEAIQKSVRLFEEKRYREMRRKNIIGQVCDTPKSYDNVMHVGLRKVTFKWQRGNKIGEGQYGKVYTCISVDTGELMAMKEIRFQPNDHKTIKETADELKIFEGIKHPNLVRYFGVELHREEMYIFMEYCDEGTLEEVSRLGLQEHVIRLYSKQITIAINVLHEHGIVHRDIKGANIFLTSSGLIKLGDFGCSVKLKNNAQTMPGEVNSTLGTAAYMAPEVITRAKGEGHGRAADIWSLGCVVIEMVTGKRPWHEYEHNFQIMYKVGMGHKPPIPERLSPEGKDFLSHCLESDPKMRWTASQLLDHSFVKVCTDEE
Chain of UniProt Q8WWC4 (Q8WWC4 whole entry, looked up): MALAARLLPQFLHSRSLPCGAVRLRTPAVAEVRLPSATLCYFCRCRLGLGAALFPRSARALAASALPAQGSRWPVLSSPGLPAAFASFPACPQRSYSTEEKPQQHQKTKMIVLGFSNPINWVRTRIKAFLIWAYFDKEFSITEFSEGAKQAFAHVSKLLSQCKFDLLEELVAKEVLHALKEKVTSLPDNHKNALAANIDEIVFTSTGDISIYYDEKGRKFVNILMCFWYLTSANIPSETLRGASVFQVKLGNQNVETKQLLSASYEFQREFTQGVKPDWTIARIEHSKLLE
Chain of UniProt Q96GA3 (Q96GA3 whole entry, looked up): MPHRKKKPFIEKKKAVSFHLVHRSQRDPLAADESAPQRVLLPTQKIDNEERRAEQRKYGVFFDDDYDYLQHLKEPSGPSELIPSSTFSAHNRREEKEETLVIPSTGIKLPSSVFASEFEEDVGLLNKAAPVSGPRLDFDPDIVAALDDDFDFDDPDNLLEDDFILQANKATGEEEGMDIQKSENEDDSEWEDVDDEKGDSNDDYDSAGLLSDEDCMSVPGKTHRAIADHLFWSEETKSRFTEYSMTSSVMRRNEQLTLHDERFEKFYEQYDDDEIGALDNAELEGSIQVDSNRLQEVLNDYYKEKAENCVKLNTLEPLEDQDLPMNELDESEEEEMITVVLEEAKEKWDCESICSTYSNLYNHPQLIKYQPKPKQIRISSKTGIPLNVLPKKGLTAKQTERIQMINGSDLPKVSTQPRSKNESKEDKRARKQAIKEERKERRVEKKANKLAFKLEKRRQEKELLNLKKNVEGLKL
Chain of UniProt Q8WV07 (Q8WV07 whole entry, looked up): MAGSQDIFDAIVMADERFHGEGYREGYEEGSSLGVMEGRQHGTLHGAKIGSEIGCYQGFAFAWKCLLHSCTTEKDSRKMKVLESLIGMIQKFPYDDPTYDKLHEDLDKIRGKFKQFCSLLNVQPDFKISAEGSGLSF
Chain of UniProt Q13257 (Q13257 whole entry, looked up): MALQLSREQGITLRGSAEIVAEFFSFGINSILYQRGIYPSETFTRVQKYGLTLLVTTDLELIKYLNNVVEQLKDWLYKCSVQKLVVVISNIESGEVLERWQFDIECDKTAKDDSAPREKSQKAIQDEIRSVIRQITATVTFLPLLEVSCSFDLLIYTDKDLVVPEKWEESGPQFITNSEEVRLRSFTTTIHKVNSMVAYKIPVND
Chain of UniProt Q8IWB1 (Q8IWB1 whole entry, looked up): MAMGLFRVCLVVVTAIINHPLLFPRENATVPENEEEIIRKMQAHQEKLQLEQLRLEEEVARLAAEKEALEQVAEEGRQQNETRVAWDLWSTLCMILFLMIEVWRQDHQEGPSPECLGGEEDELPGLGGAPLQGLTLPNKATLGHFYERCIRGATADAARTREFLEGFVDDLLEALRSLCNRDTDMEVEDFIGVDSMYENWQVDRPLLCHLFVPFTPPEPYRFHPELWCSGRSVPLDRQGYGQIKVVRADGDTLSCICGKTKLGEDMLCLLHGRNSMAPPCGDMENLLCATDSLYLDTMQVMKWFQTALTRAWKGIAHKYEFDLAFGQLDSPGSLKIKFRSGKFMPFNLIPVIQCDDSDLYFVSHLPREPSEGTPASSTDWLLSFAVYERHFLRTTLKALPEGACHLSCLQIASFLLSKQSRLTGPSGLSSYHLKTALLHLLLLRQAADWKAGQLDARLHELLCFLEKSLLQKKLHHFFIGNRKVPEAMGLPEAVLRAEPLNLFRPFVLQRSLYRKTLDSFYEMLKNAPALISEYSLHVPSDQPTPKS
Chain of UniProt Q96A72 (Q96A72 whole entry, looked up): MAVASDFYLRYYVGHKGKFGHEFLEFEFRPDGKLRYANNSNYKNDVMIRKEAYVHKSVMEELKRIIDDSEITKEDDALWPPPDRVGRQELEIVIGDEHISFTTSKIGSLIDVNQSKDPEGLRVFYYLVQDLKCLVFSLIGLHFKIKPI

log2 fold change, active:
LTN1 isoform 3 (UniProt O94822) -0.305, LRPPRC (UniProt P42704) -1.09

log2 fold change, inactive:
MCUR1 (UniProt Q96AQ8) 0.065, ITPRIP (UniProt Q8IWB1) -0.074, MAP2K1 (UniProt Q02750) 0.023, LPGAT1 (UniProt Q92604) -0.277, LMNB1 (UniProt P20700) -0.048, LTV1 (UniProt Q96GA3) -0.233, MAIP1 (UniProt Q8WWC4) -0.201, MIER1 isoform 12 (UniProt Q8N108) -0.062, KCT2 (UniProt Q8NC54) -0.118, KPNA4 (UniProt O00629) -0.063, MAPK12 (UniProt P53778) 0.388, LDLR (UniProt P01130) -0.009, LMF2 (UniProt Q9BU23) -0.152, MAD2L1 (UniProt Q13257) -0.112, LARP4B (UniProt Q92615) -0.213, ILK (UniProt Q13418) -0.094, LTO1 (UniProt Q8WV07) -0.017, KIF3A (UniProt Q9Y496) -0.336, MAP3K20 (UniProt Q9NYL2) 0.034, MAGOHB (UniProt Q96A72) 0.061, MAP3K4 isoform 2 (UniProt Q9Y6R4) -0.027
